Data published in paper PMC5700166.

biological target: T1, GST-Dm-Relish (Drosophila melanogaster, UniProt Q94527 99-473); test: protein-binding microarray (PBM); PBM: ~300 nM protein, 6 mM HEPES pH 7.8, 80 mM KCl, 0.5 mM EDTA, 0.5 mM EGTA, 6% glycerol, 35 ng/ul poly-dIdC, 1% milk, 1 h, room temperature; Ap Aiptasia and Nv Nematostella (sea anemones) / Co Capsaspora / Aq Amphimedon (sponge) / Dm Drosophila / Hu human; RHD is the Rel homology domain; high values mean tight binding; settings: dsDNA, one strand shown
T1 sequence: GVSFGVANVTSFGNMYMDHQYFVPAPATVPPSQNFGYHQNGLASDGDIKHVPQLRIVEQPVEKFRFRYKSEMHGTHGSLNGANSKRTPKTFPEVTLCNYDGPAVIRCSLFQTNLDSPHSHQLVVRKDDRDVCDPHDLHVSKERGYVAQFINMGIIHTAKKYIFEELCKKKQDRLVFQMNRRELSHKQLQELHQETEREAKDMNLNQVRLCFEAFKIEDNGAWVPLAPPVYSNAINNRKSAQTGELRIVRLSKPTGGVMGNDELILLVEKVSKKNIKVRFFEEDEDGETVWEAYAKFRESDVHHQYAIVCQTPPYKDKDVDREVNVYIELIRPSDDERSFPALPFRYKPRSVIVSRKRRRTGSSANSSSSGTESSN

Sequence	binding signal
CCGATTAACATCACGGAAAGTCCTGATGTTAATCGGGTCTTGATTCGCTTGACGCTGCTG	3.12 z-score
CCGATTAACATCAGGACATCCCATGATGTTAATCGGGTCTTGATTCGCTTGACGCTGCTG	3.93 z-score
CCGATTAACATCAGGAAAAGTACTGATGTTAATCGGGTCTTGATTCGCTTGACGCTGCTG	4.26 z-score
CCGATTAACATCAAAAAATTCCTTGATGTTAATCGGGTCTTGATTCGCTTGACGCTGCTG	2.73 z-score
CCGATTAACATCAGGATTTTTCATGATGTTAATCGGGTCTTGATTCGCTTGACGCTGCTG	1.76 z-score
CCGATTAACATCAATAAAATTCCTGATGTTAATCGGGTCTTGATTCGCTTGACGCTGCTG	1.81 z-score
CCGATTAACATCAGCGGAAATCCTGATGTTAATCGGGTCTTGATTCGCTTGACGCTGCTG	1.26 z-score
CCGATTAACATCAAAAATTTCCGTGATGTTAATCGGGTCTTGATTCGCTTGACGCTGCTG	1.61 z-score
CCGATTAACATCAAAAATTTCCTTGATGTTAATCGGGTCTTGATTCGCTTGACGCTGCTG	1.94 z-score
CCGATTAACATCAGGACTTTCCATGATGTTAATCGGGTCTTGATTCGCTTGACGCTGCTG	3.27 z-score
CCGATTAACATCAGGTAACTACCTGATGTTAATCGGGTCTTGATTCGCTTGACGCTGCTG	3.08 z-score
CCGATTAACATCACGGACTTTCCTGATGTTAATCGGGTCTTGATTCGCTTGACGCTGCTG	2.95 z-score
CCGATTAACATCAAAAAAAATCCTGATGTTAATCGGGTCTTGATTCGCTTGACGCTGCTG	3.09 z-score
CCGATTAACATCAAGGAAACTCCTGATGTTAATCGGGTCTTGATTCGCTTGACGCTGCTG	1.12 z-score
CCGATTAACATCAAGTAATTTCCTGATGTTAATCGGGTCTTGATTCGCTTGACGCTGCTG	2.36 z-score
CCGATTAACATCAAAGGATTTCCTGATGTTAATCGGGTCTTGATTCGCTTGACGCTGCTG	1.74 z-score
CCGATTAACATCAGGGCTTTCCATGATGTTAATCGGGTCTTGATTCGCTTGACGCTGCTG	3.94 z-score
CCGATTAACATCAGGAATTCCAATGATGTTAATCGGGTCTTGATTCGCTTGACGCTGCTG	2.77 z-score
CCGATTAACATCACCGGAAATCCTGATGTTAATCGGGTCTTGATTCGCTTGACGCTGCTG	2.06 z-score
CCGATTAACATCAAAATTTCCACTGATGTTAATCGGGTCTTGATTCGCTTGACGCTGCTG	1.61 z-score

Sequence	binding signal
CCGATTAACATCAAGTACTTTCCTGATGTTAATCGGGTCTTGATTCGCTTGACGCTGCTG	5.26 z-score
CCGATTAACATCAAAGGAATTCCTGATGTTAATCGGGTCTTGATTCGCTTGACGCTGCTG	3.78 z-score
CCGATTAACATCAAGGAAAATCCTGATGTTAATCGGGTCTTGATTCGCTTGACGCTGCTG	1.5 z-score
CCGATTAACATCAGAAAATTCCATGATGTTAATCGGGTCTTGATTCGCTTGACGCTGCTG	1.53 z-score
CCGATTAACATCACGAAAATTCCTGATGTTAATCGGGTCTTGATTCGCTTGACGCTGCTG	1.12 z-score
CCGATTAACATCAGGAAAGTACATGATGTTAATCGGGTCTTGATTCGCTTGACGCTGCTG	6.88 z-score
CCGATTAACATCACGGAATTTTATGATGTTAATCGGGTCTTGATTCGCTTGACGCTGCTG	1.2 z-score
CCGATTAACATCACGTACTTTCCTGATGTTAATCGGGTCTTGATTCGCTTGACGCTGCTG	4.78 z-score
CCGATTAACATCAAGGAATTCCGTGATGTTAATCGGGTCTTGATTCGCTTGACGCTGCTG	1.78 z-score
CCGATTAACATCAATGGAATTCCTGATGTTAATCGGGTCTTGATTCGCTTGACGCTGCTG	3.2 z-score
CCGATTAACATCAGTACTTTCCATGATGTTAATCGGGTCTTGATTCGCTTGACGCTGCTG	5.35 z-score
CCGATTAACATCAGGAATCTCCATGATGTTAATCGGGTCTTGATTCGCTTGACGCTGCTG	1.01 z-score
CCGATTAACATCAGGAATTTCCATGATGTTAATCGGGTCTTGATTCGCTTGACGCTGCTG	2.65 z-score
CCGATTAACATCACGTAAAACCCTGATGTTAATCGGGTCTTGATTCGCTTGACGCTGCTG	3.01 z-score
CCGATTAACATCAGGAAATCCACTGATGTTAATCGGGTCTTGATTCGCTTGACGCTGCTG	2.24 z-score
CCGATTAACATCAGGAAAATTTATGATGTTAATCGGGTCTTGATTCGCTTGACGCTGCTG	1.44 z-score
CCGATTAACATCAGGAGTTTCCATGATGTTAATCGGGTCTTGATTCGCTTGACGCTGCTG	1.28 z-score
CCGATTAACATCAGGTAAGTCCATGATGTTAATCGGGTCTTGATTCGCTTGACGCTGCTG	1.83 z-score
CCGATTAACATCAGGATTTTTTATGATGTTAATCGGGTCTTGATTCGCTTGACGCTGCTG	2.63 z-score
